61 compounds from PubChem BioAssay AID1671202 (University of Kansas High Throughput Screening Laboratory, 2021) can be followed below.

Where “and” joins values, the source holds several entries; their conditions need not be identical. Equal entries are not always repeated. In all, about 190,000 compounds went through this assay and about 6,900 (3.6%) were called active. What follows is part of a selection rich in actives, with near analogues and random picks from the rest. A number with no mark means an inactive call. No stated cut-off is given here; in the data, active means inhibition above about 50%; inactive means the rest.

Chain of Huntingtin (Homo sapiens) (P42858 whole entry, looked up, stated change not applied): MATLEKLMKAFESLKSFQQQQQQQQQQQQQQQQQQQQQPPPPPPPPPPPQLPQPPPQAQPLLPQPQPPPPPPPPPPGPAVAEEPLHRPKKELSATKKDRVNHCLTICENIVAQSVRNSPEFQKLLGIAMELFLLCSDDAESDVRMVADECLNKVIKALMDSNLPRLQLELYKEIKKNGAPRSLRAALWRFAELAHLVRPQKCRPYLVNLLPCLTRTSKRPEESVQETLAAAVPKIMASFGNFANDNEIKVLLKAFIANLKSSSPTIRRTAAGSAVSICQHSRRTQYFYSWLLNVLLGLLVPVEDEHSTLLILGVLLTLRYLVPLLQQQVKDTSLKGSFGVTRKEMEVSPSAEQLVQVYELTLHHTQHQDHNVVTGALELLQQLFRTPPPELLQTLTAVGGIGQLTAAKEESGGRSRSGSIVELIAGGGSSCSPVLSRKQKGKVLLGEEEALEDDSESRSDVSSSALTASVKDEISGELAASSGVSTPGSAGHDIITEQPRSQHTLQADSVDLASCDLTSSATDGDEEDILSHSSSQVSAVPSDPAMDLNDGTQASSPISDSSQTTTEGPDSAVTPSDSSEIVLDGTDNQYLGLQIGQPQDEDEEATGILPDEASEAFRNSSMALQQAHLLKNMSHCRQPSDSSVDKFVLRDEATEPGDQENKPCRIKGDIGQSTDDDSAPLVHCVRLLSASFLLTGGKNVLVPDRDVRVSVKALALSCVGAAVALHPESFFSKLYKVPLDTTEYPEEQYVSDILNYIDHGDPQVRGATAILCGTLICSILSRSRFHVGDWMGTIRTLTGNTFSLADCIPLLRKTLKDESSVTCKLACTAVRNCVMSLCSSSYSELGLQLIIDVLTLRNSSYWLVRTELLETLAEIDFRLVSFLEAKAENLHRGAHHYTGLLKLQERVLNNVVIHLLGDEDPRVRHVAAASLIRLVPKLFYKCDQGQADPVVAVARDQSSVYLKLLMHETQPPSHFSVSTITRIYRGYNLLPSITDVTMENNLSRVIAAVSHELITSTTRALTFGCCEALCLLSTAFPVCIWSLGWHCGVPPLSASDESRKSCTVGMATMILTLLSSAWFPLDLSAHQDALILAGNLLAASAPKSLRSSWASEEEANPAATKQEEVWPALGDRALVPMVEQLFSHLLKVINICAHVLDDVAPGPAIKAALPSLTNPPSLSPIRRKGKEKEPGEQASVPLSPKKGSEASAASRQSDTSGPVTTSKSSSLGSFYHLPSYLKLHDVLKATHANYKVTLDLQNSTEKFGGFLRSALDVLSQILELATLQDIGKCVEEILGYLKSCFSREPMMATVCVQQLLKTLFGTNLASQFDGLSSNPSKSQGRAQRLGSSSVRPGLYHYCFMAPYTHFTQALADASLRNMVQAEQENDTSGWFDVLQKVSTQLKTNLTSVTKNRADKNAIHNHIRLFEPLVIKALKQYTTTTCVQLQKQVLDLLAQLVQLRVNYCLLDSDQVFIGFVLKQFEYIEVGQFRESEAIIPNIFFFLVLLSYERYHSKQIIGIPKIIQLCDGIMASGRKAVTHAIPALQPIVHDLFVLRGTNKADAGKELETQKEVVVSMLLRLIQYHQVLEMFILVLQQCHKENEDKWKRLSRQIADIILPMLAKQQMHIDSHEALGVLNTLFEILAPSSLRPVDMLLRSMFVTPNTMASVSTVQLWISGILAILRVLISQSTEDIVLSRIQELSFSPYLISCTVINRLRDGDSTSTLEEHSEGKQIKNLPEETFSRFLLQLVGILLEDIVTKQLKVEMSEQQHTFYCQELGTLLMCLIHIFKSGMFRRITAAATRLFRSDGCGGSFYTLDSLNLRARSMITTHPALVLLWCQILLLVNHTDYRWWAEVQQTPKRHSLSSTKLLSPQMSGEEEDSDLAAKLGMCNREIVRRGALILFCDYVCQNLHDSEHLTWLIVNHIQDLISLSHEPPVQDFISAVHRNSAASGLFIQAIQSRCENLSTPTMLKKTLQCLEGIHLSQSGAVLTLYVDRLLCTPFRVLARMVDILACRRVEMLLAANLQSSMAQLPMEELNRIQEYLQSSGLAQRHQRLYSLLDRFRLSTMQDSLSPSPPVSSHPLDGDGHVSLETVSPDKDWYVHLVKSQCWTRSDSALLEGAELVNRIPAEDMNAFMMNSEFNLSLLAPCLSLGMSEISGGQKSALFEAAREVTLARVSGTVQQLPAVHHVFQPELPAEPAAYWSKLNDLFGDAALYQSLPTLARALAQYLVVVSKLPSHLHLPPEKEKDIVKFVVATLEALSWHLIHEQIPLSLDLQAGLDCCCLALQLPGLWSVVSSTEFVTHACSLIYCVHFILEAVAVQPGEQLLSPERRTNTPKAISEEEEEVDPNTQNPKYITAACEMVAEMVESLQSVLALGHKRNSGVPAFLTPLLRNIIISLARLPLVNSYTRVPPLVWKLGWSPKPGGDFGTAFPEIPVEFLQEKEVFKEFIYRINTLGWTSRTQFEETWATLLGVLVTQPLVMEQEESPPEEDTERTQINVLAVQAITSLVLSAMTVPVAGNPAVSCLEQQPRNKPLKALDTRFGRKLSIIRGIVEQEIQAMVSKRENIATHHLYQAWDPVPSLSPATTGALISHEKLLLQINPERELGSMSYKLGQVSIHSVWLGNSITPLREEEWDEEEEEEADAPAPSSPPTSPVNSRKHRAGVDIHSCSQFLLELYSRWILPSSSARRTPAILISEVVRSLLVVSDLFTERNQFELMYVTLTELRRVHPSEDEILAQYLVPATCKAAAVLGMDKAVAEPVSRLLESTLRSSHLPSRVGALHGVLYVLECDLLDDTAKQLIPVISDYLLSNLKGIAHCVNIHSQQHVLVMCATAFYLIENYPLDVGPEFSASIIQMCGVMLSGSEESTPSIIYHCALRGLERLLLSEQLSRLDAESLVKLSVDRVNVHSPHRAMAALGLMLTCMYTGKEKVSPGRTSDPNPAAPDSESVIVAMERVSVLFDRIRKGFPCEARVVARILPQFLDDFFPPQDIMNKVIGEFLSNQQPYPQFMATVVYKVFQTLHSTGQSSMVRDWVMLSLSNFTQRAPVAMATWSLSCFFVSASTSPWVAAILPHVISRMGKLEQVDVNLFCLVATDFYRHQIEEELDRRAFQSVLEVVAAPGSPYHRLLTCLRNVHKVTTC

The experiment concerns the target Huntingtin (Homo sapiens) (UniProt P42858). Kind of experiment: mutant huntingtin-calmodulin interaction inhibitors – biochemical, AlphaScreen, primary screen (AID 1671202).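 Further: 0% = both proteins with DMSO and 100% = one protein alone.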 Particulars: AlphaScreen His-mHTT/GST-CaM binding, luminescence; at 15 µM, active compounds read high. A general note: In Alpha technology, singlet oxygen from a donor bead excites a nearby acceptor bead.
What is called inhibition is the relative decrease from the control value, in per cent. In the case of `O=C(CSc1ccc(C(F)(F)F)cc1[N+](=O)[O-])Nc1ccccc1Cl`, the inhibition was 8%. The value for `CN(C)c1ccc(C(=O)N2CCCC(c3ccnc(Nc4cccc(F)c4)n3)C2)cc1` (stereo unspecified) was 80.1% (active); that for `Cc1ccc2[nH]cc(CCN3CC(C(=O)N4CCN(c5ccccc5)CC4)CC3=O)c2c1` (stereo unspecified) was 45.4%; that for `O=C(CCS(=O)(=O)c1ccc(Br)s1)Nc1ccc(F)cc1` was -1%.

As for `O=C(Nc1cccc(NC(=O)c2ccccc2[N+](=O)[O-])c1)c1ccccc1Cl`, the inhibition is 5%.

With `CC1=C(C(=O)Nc2ccc(C)cc2C)C(c2ccccc2[N+](=O)[O-])n2ncnc2N1` (stereo unspecified), the inhibition was 25%. The value for `O=[N+]([O-])c1c(Cl)cc(Cl)c2nsnc12` was 88% (active); that for `COc1ccc([C@H]2C[C@@H](n3cc(COC(=O)c4ccccc4)nn3)[C@H](O)CN2C(=O)c2cccs2)cc1` was 23.6%; that for `CC1CCN(c2ccc(N)cc2)CC1` was 79.6% (active). Turning to `Cn1nccc1C(=O)N1CCCC1c1cccc(F)c1` (stereo unspecified), the inhibition is -3.94%.

For the compound `COc1cc(/C=C2/C(=O)N(c3ccc(Cl)c(Cl)c3)N=C2C)ccc1O`, the inhibition was 79% (active).

For `CCOC(=O)CC1(NC(=O)N2CCn3cccc3C2Cc2ccccc2)CCCCC1` (stereo unspecified), the inhibition is 46.3%.

Regarding `CC1(C)CC(=O)C2=C(C1)Nc1ccc3ncccc3c1C2c1ccccc1C(F)(F)F` (stereo unspecified), the inhibition was 4%.

Consider `O=C(CC1CCCCC1)N1CCC(COc2ccc(C(=O)N3CCCCC3)cc2)CC1`, for which the inhibition was -1.76%. In the case of `COc1ccc(C2CC(c3ccccc3)=NN2C(=O)c2ccc(Br)o2)cc1` (stereo unspecified), the inhibition is -1%. Regarding `O=C1OC(c2ccc(Cl)cc2Cl)=N/C1=C\c1ccc(F)cc1`, the inhibition was 2%. The value for `CC(=O)N1CCc2cc(Br)cc(S(=O)(=O)NCCc3ccccc3)c21` was 20%; that for `Cc1ccc(CNC(=O)C2CC(=O)N(C3CCCCC3)C2)cc1` (stereo unspecified) was 2.18%. The value for `CCOc1cc(/C=C2\NC(=O)NC2=O)cc(Cl)c1OCc1ccc([N+](=O)[O-])cc1` was 74% (active); that for `COc1ccccc1OCCNC(=O)CSc1ccc(C(F)(F)F)cc1[N+](=O)[O-]` was 2%. The value for `Oc1c(C(Nc2ccccn2)c2ccc(OC(F)F)cc2)ccc2cccnc12` (stereo unspecified) was 97% (active).

`Cc1ccccc1NC(=O)CSc1nnc(-c2ccco2)n1C`: the inhibition was 1%. The value for `O=C(c1ccco1)N1CCN(c2ncnc3sc(-c4ccccc4)cc23)CC1` was 54.6% (active); that for `O=C(c1ccccc1)N1CCC(CCNS(=O)(=O)c2cccc3nsnc23)CC1` was 50.2% (active). As for `COc1ccc(-n2c(-c3cccc([N+](=O)[O-])c3)cn3c4c(=O)n(C)c(=O)n(C)c4nc23)cc1`, the figure is 4%. As to `Cc1nc(N)sc1-c1csc(Nc2cccc([N+](=O)[O-])c2)n1`, the inhibition is 91.9% (active).

As to `Cc1cccc(C(=O)N2CCCN(C(=O)c3cccc(C)c3)CC2)c1`, the inhibition was -1.9%. As for `Cc1ccc(NC(=O)c2ccc(Cl)c(Cl)c2)nc1`, the figure is -13.9% and -7%. In the case of `Cc1ccc(S(=O)(=O)CCC(=O)Nc2c(F)cccc2F)cc1`, the inhibition was 0%. The value for `COc1ccccc1N1CCN(C(=O)CSCc2ccccc2C)CC1` was 66.4% (active); that for `CS(=O)(=O)N1CCc2cc(NC(=O)Nc3cccc(C(F)(F)F)c3)ccc21` was 16.1%. For `Cc1ccc(C(=O)Nc2ccc(N(C)C)cc2)cc1C`, the inhibition was 59.4% (active). With `COc1cc(C(=O)Nc2cccc3nsnc23)cc(OC)c1OC`, the inhibition was -8.5%.

In the case of `CC1(C)CC(=O)C2=C(C1)c1c(ccc3ncccc13)NC2c1ccc(O)cc1` (stereo unspecified), the inhibition is 2%. As for `Cc1ccc(Cl)cc1N1CCN(C(=O)Cn2nc(C(F)(F)F)c(Br)c2C)CC1`, the figure is -5%; as for `COc1ccc(N2C(=O)C3CCCN3C2c2cccs2)cc1` (stereo unspecified), -7.68%; as for `CCc1nc2c(NC(=O)Nc3cccc(C)c3)cccn2n1`, -3.6%.

Turning to `CC(C)C1N=C2c3ccccc3N=C(SCC(=O)c3ccc(O)c(O)c3)N2C1=O` (stereo unspecified), the inhibition was 20%. As for `Clc1cccc(N2CCN(Cc3cccnc3)CC2)c1`, the figure is 1%. As for `CCOc1ccccc1C(=O)NCc1nnc2n1CCCC2`, the figure is 0.6%. As for `Cc1cccc(OCC(O)CNC2CCCC2)c1` (stereo unspecified), the figure is -1.4%; as for `COc1cccc(CN2COc3ccc4c(c3C2)OC(=Cc2cccnc2)C4=O)c1`, 3.4%.

Take `Cc1ccc(N2CC(C(=O)N(C)C(C)C)CC2=O)cc1` (stereo unspecified): the inhibition was -4.2%. As for `CC1CCc2nn(CC(=O)Nc3ccccc3Cl)c(=O)cc2C1` (stereo unspecified), the figure is 0.27%. Turning to `O=C(c1ccc(-c2ccsc2)nc1)N1CCOCC1`, the inhibition was -3.2%. As to `Cc1ccc2[nH]cc(CCN3CC(C(=O)Nc4ccc(Br)cc4)CC3=O)c2c1` (stereo unspecified), the inhibition is 53.5% (active).

For the compound `Cc1cccc2nnc(N3CCC(C(=O)N4CCOCC4)CC3)n12`, the inhibition was 1.65%. Take `COCCCNC(=O)c1ccc2c(c1)ncn2-c1ccc(F)c(F)c1`: the inhibition was 9%. On to `CCN1c2ccc(C)cc2C(=O)NC12CCN(C(=O)c1cc(F)cc(F)c1)CC2`, for which the inhibition is 3.5%. As to `Cn1cc(C2=CCN(S(=O)(=O)c3cccc(Cl)c3)CC2)c2cccnc21`, the inhibition is 0.52%.

`CCCNC(=O)C1CCN(Cc2c(C)n(CC)c3ccccc23)CC1`: the inhibition was 7.5%. As for `Cc1ccc(Cl)cc1NC(=O)N1CC=C(c2cn(C)c3ncccc23)CC1`, the figure is 19.5%; as for `CC1CCCN(c2ccc(-c3noc(CN(C)C4CCCCC4)n3)cn2)C1` (stereo unspecified), 10%; as for `CC(C)c1ccc(C2N3CC4(C)CN2CC(C)(C3)C4O)cc1` (stereo unspecified), -5% and 3.2%. With `O=C(O)C1C2CCC3C(CCC21)C3C(=O)O` (stereo unspecified), the inhibition is -1.3%. As for `N#C/C(=C\c1ccccc1F)c1nc(-c2cccc([N+](=O)[O-])c2)cs1`, the figure is 5.7%; as for `CC1=C(C(=O)Nc2ccc(C)cc2)C(c2cccc([N+](=O)[O-])c2)n2ncnc2N1` (stereo unspecified), 7%. For the compound `Cc1c(NC(=O)c2cccc([N+](=O)[O-])c2C)cccc1-c1nc2ccccc2[nH]1`, the inhibition was 16%.

As for `CCn1cc(-c2ccc(C)cc2)cc1C(=O)NCc1cccnc1`, the inhibition was 46.7%.

As for `COC(=O)Oc1c([N+](=O)[O-])cc2oc(=O)sc2c1[N+](=O)[O-]`, the inhibition is 53% (active). The value for `CCc1cccc(NC(=O)N2CCc3c(nc4cc(-c5ccc(OC)cc5)[nH]n4c3=O)C2)c1` was 26.8%.
